# Compounds with a hit are over-represented: about 0.51% of the library has one in this group of screens.
# FMDV RLuc – Primary qHTS Assay for Foot and Mouth Disease Virus Antivirals against NCGC Sytravon and CBC Compound Libraries: Renilla Luciferase Signal; FMDV replicon cells, Renilla luciferase signal; Potency, µM (doses to about 57.5 µM), for inactives: top-dose activity change, negative = inhibition, most hits filed as inhibitors; 120,000 compounds, 0.32% hits; also: nearly all actives have a fitted effect of over 55% in size
# FMDV FLuc – Primary qHTS Assay for Foot and Mouth Disease Virus Antivirals against NCGC Sytravon and CBC Compound Libraries: Firefly Luciferase Signal; FMDV antiviral cell assay, firefly luciferase signal; Potency, µM (doses to about 57.5 µM), for the others: top-dose activity change, negative = inhibition, hits mostly inhibitors; 120,000 compounds, 0.23% hits; AID 1745856, 2022; also: nearly all actives have a fitted effect of over 60% in size
# Numbers without * were called inactive; ? = inconclusive; [ ] = remark or other dose. Calls follow the shape of the full dose curve. % is scaled to controls: 0 for no effect and ±100 for the full control effect; potency is read from the fitted curve at half-maximal effect.
SMILES,FMDV RLuc,FMDV FLuc
Cc1ccc(C(CNC(=O)c2ccc(C(C)(C)C)cc2)N2CCCC2)cc1 (stereo not given),-12%,0%
Cc1nc2cc(F)ccc2cc1C(=O)NCc1ccc(C(=O)N2CCCC2)cc1,2.5µM*,6.3µM*
Cc1ccc(Nc2nc(C(=O)N3CCC(C(=O)NCc4ccccc4)CC3)cs2)cc1,11%,48%
CNc1nc2c(c(=O)n(C)c(=O)n2C)n1CC(O)COc1ccc(C)cc1 (stereo not given),11µM*,?
O=C(Nc1ccccc1C(F)(F)F)c1cc2ccccn2n1,25%,145%
Cc1cc(NC(=O)CNc2cc(S(=O)(=O)N3CCOCC3)ccc2Oc2ccc(F)cc2)no1,-1%,-13%
Cc1ccc(C)c(-c2csc(Nc3ccc(S(=O)(=O)Nc4nc(C)cc(C)n4)cc3)n2)c1,62%,-20%
N#Cc1c(SCC(=O)N2CCCC2)nc(N2CCCCC2)c2c1CCCC2,-12%,-27%
CCOC(=O)C1CCCN(S(=O)(=O)c2ccc3c(c2)CCCN3C(C)=O)C1 (stereo not given),151%,-32%
Cc1cccc(COc2ccc(CNC(=O)c3nccnc3N)cc2)c1,14µM*,?
CCN(CC)S(=O)(=O)c1cc(-c2onc(C)c2C)ccc1OC,101%,-9%
CC1CCCN(c2nc3ccccc3nc2NS(=O)(=O)c2ccc(Cl)cc2)C1 (stereo not given),25%,10%
CN(Cc1ccccc1)Cc1nc2c(c(=O)n(C)c(=O)n2C)n1CCc1ccccc1,5%,-14%
O=C(CSc1ncnc2ccccc12)c1ccc2c(c1)OCCCO2,14µM*,-31%
CCc1ccc(-c2noc(CN3CCCc4c(C(=O)NC(C)C)cccc43)n2)cc1,7%,21%
Brc1ccc(-c2csc3ncnc(Sc4nnc(C5CC5)o4)c23)cc1,?,25µM*
O=C(c1n[nH]c(=O)c2ccccc12)N1CCN(CC(F)(F)F)CC1,17%,38%
Nn1c(SC(C(=O)Nc2ccc(F)cc2)c2ccccc2)nnc1-c1ccco1 (stereo not given),88%,38%
CC#CC[N+](C)(C)CCCCCCCCCCCC,?,13µM*
CCOC(=O)N1CCc2c(sc(NCc3ccc(OCC)cc3)c2C(=O)Nc2ccc(OC)cc2OC)C1,24%,25µM*
COc1ccc(C2C(C#N)=C(N)Oc3n[nH]c(C)c32)cc1COc1cc(C)c(Cl)c(C)c1 (stereo not given),-5%,-5%
O=C(Nc1ccc(Cl)cc1Cl)C1CC2CCC1C2 (stereo not given),19%,129%
OC1(c2ccc(Cl)c(C(F)(F)F)c2)CCN(CCCC(c2ccc(F)cc2)c2ccc(F)cc2)CC1,22µM*,-13%[11.5 µM]
Cc1ccccc1CN1CCC(C(=O)O)CC1,5%,6%
CCOc1ccc2ncc(C#N)c(Nc3cc(OC)c(OC)c(OC)c3)c2c1,23%,28%
SMILES,FMDV RLuc,FMDV FLuc
C[C@H]1O[C@@H](O[C@H]2CC[C@]3(C=O)[C@H]4CC[C@]5(C)[C@H](C6=CC(=O)OC6)CC[C@]5(O)[C@@H]4CC[C@]3(O)C2)C[C@H](O)[C@@H]1O,0.25µM*,?
N#Cc1c(NC(=O)c2cc(=O)c3ccccc3o2)sc2c1CCCC2,1%,138%
N#Cc1ccc(CN2CCN(C(=O)c3ccc(Cn4nnc5ccccc54)cc3)CC2)cc1,5µM*,6.3µM*
Cc1ccc(-n2c(/C=C\c3ccc(F)c(F)c3)nc3ccccc3c2=O)c(C)c1,3.5µM*,7.9µM*
Cc1oc(-c2cccs2)nc1CC(=O)N1CCOCC1,52%,-12%
CCCCc1ccc(C(=O)COC(=O)c2cc(S(C)(=O)=O)ccc2C)cc1,-3%,12%
Cc1ccc(-c2nc(SCC(=O)N3CCCC3c3ccc4c(c3)OCCO4)n[nH]2)cc1 (stereo not given),20µM*,?
Cc1nc2cc(-c3ccccc3)nn2c(C)c1CCC(=O)Nc1ccc(F)cc1F,-8%,?
COCCn1cnc2c1c(=O)n(CC(=O)Nc1ccccc1)c(=O)n2Cc1ccccc1,-5%,-6%
CCc1ccc(NC(=O)C(C#N)=C2CCCCC2)cc1,23%,0%
COc1ccc2c(c1)c(C(C)=O)c(C)n2CCc1ccccc1,11µM*,?
N#Cc1nc(COc2cccc(Cl)c2)oc1NCc1ccc2c(c1)OCO2,1%,0%
O=C(NC1CCCC1)c1ccc2c(c1)N(Cc1ccccc1)C(=O)c1ccccc1S2,?,25µM*
CCCCOc1ccc(CNC(=O)c2cc3n(n2)CCCN(Cc2ccc(C)cc2)C3=O)cc1,-14%,14µM*
O=C(O)c1cccc(NC(=S)N/N=C/c2ccc([N+](=O)[O-])cc2)c1,7%,2µM*
CCc1ccc(-c2nnn(CC(=O)N3CCCC3c3ccc4c(c3)OCCO4)n2)cc1 (stereo not given),-16%,-12%
Cn1c(=O)c2c(nc(N(CCO)CCO)n2Cc2ccccc2)n(C)c1=O,1%,2%
O=C(COC(=O)c1ccc(N2CCCC2=O)cc1)c1ccc2c(c1)CCC2,-5%,6%
O=C(Nc1ccc(C(F)(F)F)cc1)C1CCN(c2nc3ccccc3o2)CC1,?,-24%
O=C(CCCc1c[nH]c2ccccc12)Nc1cccc2cnccc12,11µM*,?
COC1CC(OC2CCC3(C)C(CC[C@@H]4[C@@H]3CCC3(C)C(C5=CC(=O)OC5)C(OC(C)=O)CC43O)C2)OC(C)C1O (stereo not given in full),-76%,-83%
COc1ccc(C(C)(C)C)cc1NC(=O)c1ccc(NC(=O)CC#N)cc1,6%,0%
COC(=O)Cc1c(C)c2ccc(OCc3ccccc3F)c(C)c2oc1=O,16%,173%
Cc1ccccc1-c1nc2cc(NC(=O)c3ccco3)ccc2o1,1%,184%
COc1ccc(-n2nnnc2C2CCN(S(=O)(=O)c3ccc(F)cc3Cl)CC2)cc1,-1%,-1%
SMILES,FMDV RLuc,FMDV FLuc
CC(CCc1ccco1)NC(=O)c1ccc(Cl)c(S(=O)(=O)NC2CC2)c1 (stereo not given),0%,11%
O=C(NCc1ccc2c(c1)OCO2)c1cccc(S(=O)(=O)N2CCc3ccccc3C2)c1,93%,-13%
COC(=O)Cc1c(C)c2ccc(OCC(=O)C(C)(C)C)c(C)c2oc1=O,28µM*,?
Cc1ccc(C)c(NC(=O)COC(=O)c2ccc3ccccc3n2)c1,-15%,-5%
COc1ccc(NC(=O)CCc2c(C)nc3cc(-c4cccc(F)c4)nn3c2C)cc1Cl,-6%,28µM*
Cc1c(CNCCc2c[nH]c3ccccc23)c(C(=O)O)c(C)n1Cc1ccc(Cl)cc1,-12%,-24%
CCCCCCCCCCCCCC[N+](C)(C)Cc1ccccc1,25µM*,?
O=C(c1cc2ccccc2[nH]1)N1CCN(S(=O)(=O)c2cccs2)CC1,-7%,1%
Nc1nccnc1C(=O)NCc1ccccc1,10%,22%
COc1ccc(C(=O)Nc2ccc3oc(-c4ccncc4)nc3c2)cc1OC,-5%,0%
CCOc1cccc(/C=C2\N=C(SC)SC2=O)c1,-7%,-10%
CC(C)c1cnc2c(c1SCC(=O)O)c(=O)n(C)c(=O)n2C,-4%,-14%
CCN1CCN(c2nc3c(c(=O)n(C)c(=O)n3C)n2CC(N)=O)CC1,-13%,-3%
CC[N+](C)(CC)CC(C[N+](C)(CC)CC)OCc1ccccc1,8%,0%
Cc1nc2nc(CC(=O)Nc3ccccc3)nn2c(C)c1Cc1ccccc1Cl,1%,21%
CCS(=O)(=O)N1CCc2ccc(NC(=O)Nc3ccc(C)c(C)c3)cc21,4.5µM*,?
CCc1cc(=O)oc2cc(OC(C)C(=O)NC3CCCCCC3)ccc12 (stereo not given),11%,9%
Cn1c(=O)c2c(ncn2Cc2ccc(F)cc2)n(C)c1=O,-6%,8%

# High-throughput results deposited in PubChem by National Center for Advancing Translational Sciences (NCATS).
